# Values without a mark were called inactive. Calls of active or inactive are those of the source. Cut-off read from the data, not from the text of the source, unless noted: active = inhibition above about 25%; inactive = the rest.
# What was measured:
# [1] = target: Nuclear receptor coactivator 3 (Homo sapiens) (UniProt Q9Y6Q9); test: SRC3 coactivator transcriptional activity inhibitors, confirmation, cell-based, luminescence, quadruplicate (AID 588792;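 active = mean inhibition over 43.08%, the solvent-only control mean plus 3 SD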;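 note: 0% = DMSO treated cells and 100% = gossypol at 36 µM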); conditions: HEK293 GAL4-SRC3 luciferase reporter, at 3.6 µM, stronger effect = higher value
# Nuclear receptor coactivator 3 (Homo sapiens), sequence (Q9Y6Q9 whole entry, looked up, the tested form may be a part): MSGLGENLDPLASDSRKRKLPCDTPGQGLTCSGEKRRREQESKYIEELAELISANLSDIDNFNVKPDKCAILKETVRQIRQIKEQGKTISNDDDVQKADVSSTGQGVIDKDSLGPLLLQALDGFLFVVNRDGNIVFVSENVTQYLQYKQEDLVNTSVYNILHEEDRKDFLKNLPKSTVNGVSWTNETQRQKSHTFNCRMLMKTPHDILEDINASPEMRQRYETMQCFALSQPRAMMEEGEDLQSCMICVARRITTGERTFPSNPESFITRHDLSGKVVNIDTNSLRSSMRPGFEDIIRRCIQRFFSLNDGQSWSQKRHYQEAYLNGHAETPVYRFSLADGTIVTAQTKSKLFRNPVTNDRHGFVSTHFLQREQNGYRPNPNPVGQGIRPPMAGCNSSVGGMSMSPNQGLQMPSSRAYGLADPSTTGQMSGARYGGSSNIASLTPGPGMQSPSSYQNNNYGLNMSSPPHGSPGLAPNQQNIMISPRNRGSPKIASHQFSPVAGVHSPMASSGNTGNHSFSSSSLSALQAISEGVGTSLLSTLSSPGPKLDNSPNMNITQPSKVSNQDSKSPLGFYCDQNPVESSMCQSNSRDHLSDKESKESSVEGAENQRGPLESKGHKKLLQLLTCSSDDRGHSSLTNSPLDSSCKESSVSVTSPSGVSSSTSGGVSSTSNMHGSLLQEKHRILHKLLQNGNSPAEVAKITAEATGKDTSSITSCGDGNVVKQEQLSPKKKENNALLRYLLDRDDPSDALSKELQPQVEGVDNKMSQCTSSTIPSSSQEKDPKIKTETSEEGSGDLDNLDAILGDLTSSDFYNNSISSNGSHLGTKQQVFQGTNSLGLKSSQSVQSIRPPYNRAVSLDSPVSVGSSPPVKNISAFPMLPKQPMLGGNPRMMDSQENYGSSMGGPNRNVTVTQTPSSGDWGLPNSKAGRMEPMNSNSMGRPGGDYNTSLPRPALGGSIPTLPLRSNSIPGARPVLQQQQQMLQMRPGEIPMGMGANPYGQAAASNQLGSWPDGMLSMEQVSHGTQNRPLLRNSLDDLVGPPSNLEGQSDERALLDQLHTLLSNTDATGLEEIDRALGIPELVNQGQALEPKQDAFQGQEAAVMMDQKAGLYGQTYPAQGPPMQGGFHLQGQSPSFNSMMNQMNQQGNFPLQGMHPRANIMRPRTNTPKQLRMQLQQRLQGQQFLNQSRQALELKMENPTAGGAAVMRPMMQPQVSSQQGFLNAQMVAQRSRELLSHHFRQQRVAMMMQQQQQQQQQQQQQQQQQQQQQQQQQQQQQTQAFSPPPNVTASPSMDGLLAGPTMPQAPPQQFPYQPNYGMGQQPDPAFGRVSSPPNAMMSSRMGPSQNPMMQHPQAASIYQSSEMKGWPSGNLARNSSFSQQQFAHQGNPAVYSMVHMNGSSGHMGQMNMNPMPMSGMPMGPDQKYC
# [2] = system: transactivating tegument protein VP16 (Human herpesvirus 1), Gal4-VP16 luciferase reporter; test: VP16 transactivation inhibitors, counter-screen for SRC3 inhibitor project, cell-based, luminescence, high throughput (AID 588794; in the data active = inhibition above about 30%); conditions: mammalian cells, VP16-driven luciferase reporter luminescence; at 3.6 µM; stronger effect = higher value
# [3] = target: Nuclear receptor coactivator 1 (Homo sapiens) (UniProt Q15788); test: SRC1 coactivator transcriptional activity inhibitors, confirmation, cell-based, luminescence, quadruplicate (AID 588820;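 active = mean inhibition above 46.68%, the untreated control wells mean plus 3 SD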;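 note: 0% = DMSO wells and 100% = gossypol 36 µM treated wells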); conditions: HEK293 GAL4-SRC1 luciferase reporter, at 3.6 µM, stronger effect = higher value
# Nuclear receptor coactivator 1 (Homo sapiens), sequence (Q15788 whole entry, looked up, the tested form may be a part): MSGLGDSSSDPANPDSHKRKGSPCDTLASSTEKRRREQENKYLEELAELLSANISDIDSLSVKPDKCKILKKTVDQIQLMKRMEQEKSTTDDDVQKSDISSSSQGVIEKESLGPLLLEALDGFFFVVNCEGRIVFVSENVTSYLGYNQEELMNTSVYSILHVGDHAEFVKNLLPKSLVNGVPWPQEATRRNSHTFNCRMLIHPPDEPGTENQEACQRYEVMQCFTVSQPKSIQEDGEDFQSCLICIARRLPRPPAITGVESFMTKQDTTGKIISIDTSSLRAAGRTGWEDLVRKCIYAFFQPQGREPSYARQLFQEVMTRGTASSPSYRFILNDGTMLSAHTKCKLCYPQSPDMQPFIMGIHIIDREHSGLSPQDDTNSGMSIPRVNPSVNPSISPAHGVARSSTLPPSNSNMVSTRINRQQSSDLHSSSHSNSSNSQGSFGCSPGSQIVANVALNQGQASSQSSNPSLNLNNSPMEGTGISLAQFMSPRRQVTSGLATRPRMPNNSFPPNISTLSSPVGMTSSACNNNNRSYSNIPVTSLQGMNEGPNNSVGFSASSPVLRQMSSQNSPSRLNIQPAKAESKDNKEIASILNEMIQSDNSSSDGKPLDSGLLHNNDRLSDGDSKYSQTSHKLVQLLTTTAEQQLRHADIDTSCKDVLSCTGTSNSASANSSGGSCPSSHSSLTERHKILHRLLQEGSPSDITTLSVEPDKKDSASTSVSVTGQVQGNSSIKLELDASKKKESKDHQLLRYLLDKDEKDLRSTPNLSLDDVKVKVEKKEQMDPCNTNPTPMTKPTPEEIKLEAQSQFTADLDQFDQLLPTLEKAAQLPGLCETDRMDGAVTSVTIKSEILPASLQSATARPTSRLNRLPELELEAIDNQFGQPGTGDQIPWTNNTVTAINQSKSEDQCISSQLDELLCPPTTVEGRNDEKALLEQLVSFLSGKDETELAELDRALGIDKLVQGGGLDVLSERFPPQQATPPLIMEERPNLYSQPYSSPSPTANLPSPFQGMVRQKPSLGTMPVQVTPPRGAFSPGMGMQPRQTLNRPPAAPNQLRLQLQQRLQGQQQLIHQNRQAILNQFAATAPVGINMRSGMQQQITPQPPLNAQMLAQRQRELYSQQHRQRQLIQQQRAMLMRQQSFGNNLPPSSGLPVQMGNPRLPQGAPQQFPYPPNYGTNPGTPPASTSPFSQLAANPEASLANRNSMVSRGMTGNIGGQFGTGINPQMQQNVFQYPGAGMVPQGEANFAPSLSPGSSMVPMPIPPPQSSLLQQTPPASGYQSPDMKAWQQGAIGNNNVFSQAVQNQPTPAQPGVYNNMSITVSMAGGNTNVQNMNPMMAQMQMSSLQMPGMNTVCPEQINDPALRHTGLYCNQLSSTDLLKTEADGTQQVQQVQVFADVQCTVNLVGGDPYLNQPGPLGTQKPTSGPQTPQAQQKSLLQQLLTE
# [4] = VP16 transactivation inhibitors, counter-screen for SRC1 inhibitor project, cell-based, luminescence, high throughput (AID 588824); conditions: cell-based VP16 transactivation luciferase luminescence; at 3.6 µM; stronger effect = higher value
# [5] = StAR promoter reporter inhibitors, counter-screen for LRH-1 inverse agonist project, cell-based, luminescence, high throughput (AID 651611; in the data active = inhibition above about 28%); conditions: StAR promoter luciferase reporter counterscreen, at 3.6 µM, stronger effect = higher value
# [6] = target: Nuclear receptor subfamily 5 group A member 2 (Homo sapiens) (UniProt O00482); test: LRH-1 (NR5A2) inverse agonists, retest, confirmation, cell-based, luminescence (AID 651613; in the data active = inhibition above about 42%;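 note: HEK293T cells co-transfected with LRH-1 and StAR promoter luciferase reporter; 0% = vehicle wells and 100% = parental cells lacking receptor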); conditions: cell-based LRH-1 luciferase reporter, inverse agonism; at 3.6 µM; stronger effect = higher value
# Nuclear receptor subfamily 5 group A member 2 (Homo sapiens), sequence (O00482 whole entry, looked up): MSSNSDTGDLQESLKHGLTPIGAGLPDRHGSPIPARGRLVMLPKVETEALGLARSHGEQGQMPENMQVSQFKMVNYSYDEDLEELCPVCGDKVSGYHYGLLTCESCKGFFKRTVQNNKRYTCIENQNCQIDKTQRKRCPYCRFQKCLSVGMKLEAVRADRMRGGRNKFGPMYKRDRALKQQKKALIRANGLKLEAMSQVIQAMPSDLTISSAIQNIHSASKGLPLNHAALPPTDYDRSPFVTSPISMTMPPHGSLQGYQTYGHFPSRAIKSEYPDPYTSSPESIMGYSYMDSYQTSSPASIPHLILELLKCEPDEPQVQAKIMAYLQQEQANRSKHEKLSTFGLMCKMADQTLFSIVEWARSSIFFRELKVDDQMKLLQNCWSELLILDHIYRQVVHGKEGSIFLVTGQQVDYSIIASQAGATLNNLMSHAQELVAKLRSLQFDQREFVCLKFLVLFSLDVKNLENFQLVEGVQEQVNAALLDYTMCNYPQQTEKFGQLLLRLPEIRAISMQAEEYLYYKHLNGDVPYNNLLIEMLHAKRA
# [7] = target: Steroidogenic factor 1 (Homo sapiens) (UniProt Q13285); test: SF1 (NR5A1) inverse agonists, counter-screen for LRH-1 inverse agonist project, cell-based, luminescence, high throughput (AID 651614; in the data active = inhibition above about 44%;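 note: cells cotransfected with StAR promoter reporter and SF1 expression vector; 0% = vehicle on cells with receptor and 100% = vehicle on cells lacking receptor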); conditions: cell-based SF1 luciferase reporter, at 3.6 µM, stronger effect = higher value
# Steroidogenic factor 1 (Homo sapiens), sequence (Q13285 whole entry, looked up, the tested form may be a part): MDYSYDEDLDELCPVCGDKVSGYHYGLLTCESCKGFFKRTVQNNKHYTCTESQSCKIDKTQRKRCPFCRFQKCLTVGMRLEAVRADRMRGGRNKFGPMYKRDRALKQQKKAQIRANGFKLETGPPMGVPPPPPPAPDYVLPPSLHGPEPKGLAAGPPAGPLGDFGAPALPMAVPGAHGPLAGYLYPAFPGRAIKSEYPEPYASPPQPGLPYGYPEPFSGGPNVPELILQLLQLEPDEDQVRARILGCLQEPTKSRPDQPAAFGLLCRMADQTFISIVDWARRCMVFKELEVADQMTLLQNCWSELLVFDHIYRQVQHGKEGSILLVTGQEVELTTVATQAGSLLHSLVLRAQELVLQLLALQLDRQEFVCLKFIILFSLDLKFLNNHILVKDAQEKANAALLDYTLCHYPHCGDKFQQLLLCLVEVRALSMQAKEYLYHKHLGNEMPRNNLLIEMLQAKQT
# [8] = VP16 transactivation reporter inhibitors, counter-screen for LRH-1 inverse agonist project, cell-based, luminescence, high throughput (AID 651615; in the data active = inhibition above about 33%); conditions: Gal4-VP16 luciferase reporter cells, at 3.6 µM, stronger effect = higher value
SMILES,inhibition [1],inhibition [2],inhibition [3],inhibition [4],inhibition [5],inhibition [6],inhibition [7],inhibition [8]
NC(=O)c1cc([N+](=O)[O-])ccc1NCc1ccc(O)cc1,25.3%,43.5% (active),1.01%,30% (active),48.6% (active),63.8% (active),67.8% (active),66.9% (active)
CCCCCCCCCn1ccc(=N)cc1,68.9% (active),84.2% (active),58.6% (active),85.2% (active),72.7% (active),102% (active),91.3% (active),85.9% (active)
Cc1cccn2c(=O)c3cc(C(=O)NCCN4CCOCC4)c(=N)n(Cc4ccc(F)cc4)c3nc12,36.9%,41.6% (active),44.4%,28.3% (active),45.4% (active),73.9% (active),61.6% (active),60.1% (active)
CCCCCCn1c2c(c(=N)c3c1CCC3)CCC2,61.3% (active),76.9% (active),55.4% (active),76.4% (active),68.7% (active),110% (active),91.7% (active),93.6% (active)
Cc1ccc(S(=O)(=O)Nc2ccccc2C(=O)Nc2nc(-c3ccc(F)cc3)cs2)cc1,20.7%,27.8%,20.1%,37% (active),42.1% (active),82.7% (active),80.3% (active),72.4% (active)
COC(=O)c1c(NC(=O)c2cccc([N+](=O)[O-])c2)sc(C(N)=O)c1C,23.4%,55.9% (active),18.9%,47.2% (active),46.9% (active),84.6% (active),80.5% (active),69.2% (active)
Cc1cc(OCc2nc(N)nc(N)c2-c2ccc(Cl)c(Cl)c2)ccc1[N+](=O)[O-],52.2% (active),30.6% (active),71.3% (active),30.1% (active),70.7% (active),69.5% (active),63.5% (active),42% (active)
CC(=O)NC(c1ccc(Cl)cc1)c1ccc2cccnc2c1O (stereo not drawn),83% (active),79.9% (active),80% (active),78.4% (active),89.2% (active),104% (active),91.2% (active),87% (active)
Cc1cc(/C=C2\SC(=S)N(C)C2=O)c(C)n1-c1ccc(O)cc1,73.9% (active),61.8% (active),49% (active),47.5% (active),40.3% (active),7.93%,48% (active),39.5% (active)
O=C(O)CSCC(=O)Nc1ccc(C2CCCCC2)cc1,72% (active),62.4% (active),64.2% (active),63.7% (active),71.4% (active),78.8% (active),64.5% (active),63.6% (active)
O=C(NCc1ccco1)c1cccc(NC(=O)c2ccccc2)c1,23.4%,52.9% (active),33.7%,53.1% (active),58.8% (active),65.6% (active),66% (active),69.5% (active)
O=C(Nc1ccc(N2CCN(C(=O)c3ccccc3)CC2)cc1)c1ccc2c(c1)OCO2,36.9%,66.7% (active),37.4%,57.1% (active),50.2% (active),64% (active),73.8% (active),70.5% (active)
N=C1C=CC(=C(c2ccc(N)cc2)c2ccc(N)cc2)C=C1,56.2% (active),60% (active),45.2%,45.9% (active),54.9% (active),110% (active),85.2% (active),88.5% (active)
Cc1ccc2[nH]cc(/C=C/c3cc[n+](C)cc3)c2c1,40.1%,52.6% (active),14.5%,59.7% (active),42.2% (active),84% (active),75.5% (active),70.5% (active)
Cc1cc(/C=N/n2cnnc2)c(C)n1-c1ccc(OCc2ccc(Cl)cc2Cl)cc1,19.7%,43.4% (active),8.2%,37.6% (active),36.5% (active),67% (active),68.7% (active),62.3% (active)
O=C1[C@@H]2Cc3c([nH]c4ccccc34)C(c3ccc([N+](=O)[O-])cc3)N2C(=O)CN1C1CC1 (stereo partly drawn),63.7% (active),64% (active),62.3% (active),62.6% (active),60.7% (active),67.9% (active),71.4% (active),75.7% (active)

# — PubChem BioAssay
